PG9 binder – binders of HIV-1 gp120 antibody PG9, primary screen, biochemical, TR-FRET; actives 0.43% (n = 360,000); TR-FRET gp120-PG9 antibody binding; inhibition, % at 6.7 µM; HIV-1 gp120 / PG9 antibody interaction; in the data active = inhibition above about 8.5%
Granule exo inh – LAMP-1 surface exposure blockers, TALL-104 cells – cell-based, flow cytometry, MLPCN library, primary screen; TALL-104 LAMP-1 surface exposure; cells stimulated with thapsigargin and PMA; actives 0.66% (n = 360,000); inhibition, % at 10 µM;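 active = inhibition above about 55%, limit read from the data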
rCAG RNA binder – binders of r(CAG) RNA repeats, primary screen, biochemical, fluorescence. r(CAG) RNA repeat, TO-PRO-1 dye displacement fluorescence. inhibition, % at 3 µM. actives 1.3% (n = 370,000). AID 651821, 2012;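 active = inhibition above the plate cutoff, the mean of all test compounds on that plate plus 3 SD, cut at about 35% in these data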;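 also: 0% = DMSO alone and 100% = 100 µM mitoxantrone as full dye displacement; higher means more dye released from RNA so lower well fluorescence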
ABCB6 inh MLPCN – ABCB6 transporter inhibitors, primary screen, K562-ABCB6 cells, flow cytometry, MLPCN library | ATP-binding cassette sub-family B member 6 (Homo sapiens), Q9NP58 | K562-ABCB6 porphyrin accumulation, 1 h; stronger effect = lower value | fluorescence ratio to DMSO, % at 10 µM | actives 0.19% (n = 360,000);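 active = fluorescence ratio to DMSO below 75%, the collection mean minus 3 SD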;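 also: signal is porphyrin accumulated inside mitochondria; 100% equals median channel fluorescence of DMSO control wells; lower ratio means ABCB6 inhibition with less porphyrin fluorescence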
Target sequence (Q9NP58 whole entry, looked up): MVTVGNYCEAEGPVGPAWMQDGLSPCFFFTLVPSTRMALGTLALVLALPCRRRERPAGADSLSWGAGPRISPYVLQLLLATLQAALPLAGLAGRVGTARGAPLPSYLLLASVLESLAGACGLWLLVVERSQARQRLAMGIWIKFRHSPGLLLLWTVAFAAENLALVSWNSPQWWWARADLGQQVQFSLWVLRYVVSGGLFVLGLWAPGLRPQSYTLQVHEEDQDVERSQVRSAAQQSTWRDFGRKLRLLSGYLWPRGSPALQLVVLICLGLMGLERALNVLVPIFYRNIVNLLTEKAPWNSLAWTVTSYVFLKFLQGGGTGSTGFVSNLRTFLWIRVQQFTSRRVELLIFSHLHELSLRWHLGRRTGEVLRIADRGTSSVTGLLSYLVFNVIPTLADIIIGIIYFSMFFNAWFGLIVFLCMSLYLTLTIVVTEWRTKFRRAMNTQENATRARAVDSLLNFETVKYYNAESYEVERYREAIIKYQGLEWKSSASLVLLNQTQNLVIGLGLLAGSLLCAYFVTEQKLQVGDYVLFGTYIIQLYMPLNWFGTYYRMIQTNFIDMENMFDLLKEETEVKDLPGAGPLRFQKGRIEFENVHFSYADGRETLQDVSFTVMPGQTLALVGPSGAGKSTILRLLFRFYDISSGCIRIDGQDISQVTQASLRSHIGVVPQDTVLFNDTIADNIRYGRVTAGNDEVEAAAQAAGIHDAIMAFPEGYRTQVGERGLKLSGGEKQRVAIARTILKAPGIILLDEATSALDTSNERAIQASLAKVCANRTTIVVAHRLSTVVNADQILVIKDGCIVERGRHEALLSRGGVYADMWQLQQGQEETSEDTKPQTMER
PG9 binder conf – binders of anti-gp120 antibody PG9, confirmation, biochemical, TR-FRET; shares compounds with PG9 binder; TR-FRET PG9 antibody binding; AID 651571, 2012; inhibition, % at 6.7 µM; actives 90% (n = 1,500); in the data active = inhibition above about 9%
PGV04 counter – binders of control antibody PGV04, counter-screen for PG9 antibody binder project, biochemical, TR-FRET, distinct HIV envelope site. actives 95% (n = 1,500). inhibition, % at 6.7 µM. shares compounds with PG9 binder. TR-FRET PGV04 antibody-gp120 binding. AID 651604, 2012; in the data active = inhibition above about 9.5%
PG9 binder DR – small-molecule binders of antibody PG9, dose response, biochemical, TR-FRET, HIV-1 gp120 antibody; shares compounds with PG9 binder; TR-FRET PG9 antibody-gp120 binding inhibition; IC50, µM; 95 tested, under 10 active; AID 651848, 2012; in the data active = IC50 below about 10 µM
PGV04 DR counter – binders of control antibody PGV04, dose response, counter-screen for PG9 antibody binder project, biochemical, TR-FRET, distinct HIV envelope site; shares compounds with PG9 binder; TR-FRET binding to control antibody PGV04; IC50, µM; actives 20% (n = 95)
PG126 DR counter – binders of control antibody PG126, dose response, counter-screen for PG9 antibody binder project, biochemical, TR-FRET, distinct HIV envelope site. IC50, µM. actives 20% (n = 95). AID 651939, 2012. shares compounds with PG9 binder. TR-FRET binding to antibody PG126, counterscreen
The depositor's hits bear a star; i = inactive; . = no result given. Only some compounds are listed: those with a hit (about 2.5% of all), similar ones and a draw of the others. Rule as the data show it, unless noted: active = IC50 below about 9 µM; inactive = the rest.

SMILES | PG9 binder | Granule exo inh | rCAG RNA binder | ABCB6 inh MLPCN | PG9 binder conf | PGV04 counter | others
COC(=O)Cc1cccc2c(=O)c3ccccc3oc12 | 1.1 | 1.5 | -1.8 | 94.0 | . | .
CCOC(=O)c1ccccc1NC(=O)Cn1c(=O)n(Cc2ccccc2)c(=O)c2c(C)c(C)sc21 | 11.8* | -3.2 | 0.4 | 98.0 | 4.7 | 6.6
N#Cc1ccc(-c2nc3ccc(Br)cn3c2Cc2ccccc2)cc1 | 10.4* | 12.8 | 8.1 | 102.0 | 14.0* | 22.9*
COc1ccccc1OCCSc1nc2ccccc2c(=O)[nH]1 | -0.5 | -1.2 | 3.7 | 102.0 | . | .
COc1ccc(-n2c(SCC(=O)Nc3ccc(Oc4ccccc4)cc3)nnc2-c2ccc(C)cc2)cc1 | . | . | 8.8 | . | . | .
CC(=O)Nc1ccc(NC(=O)COc2ccc(-c3ccc(C#N)cc3)cc2)cc1 | 9.0* | -2.7 | 2.8 | 92.0 | 11.8* | 17.6*
COc1ccc2c(-c3ccccc3)cc(SCC(=O)NC3CCS(=O)(=O)C3)nc2c1 (configuration not stated) | 22.2* | -1.2 | 0.7 | 100.0 | 16.0* | 19.3*
CC1CCN(C(=O)COC(=O)CSc2ccc(C(N)=O)cc2[N+](=O)[O-])CC1 | -0.4 | 7.2 | -0.2 | 94.0 | . | .
CCOc1ccccc1N(C)S(=O)(=O)c1ccc2[nH]cc(C(=O)N(CCOC)CCOC)c(=O)c2c1 | 3.4 | -14.6 | 2.6 | 107.0 | . | .
COC(=O)[C@]12C[C@H](CC(=O)NCCCCc3ccccc3)C(=O)N(Cc3ccco3)C1=C[C@H](C(C)(C)C)O[C@@H]2C | . | . | -0.1 | . | . | .
COc1ccc(CNc2ncnc3cc(Cl)ccc23)cc1OC | -0.9 | 0.1 | -0.7 | 95.0 | . | .
CCN(CC)S(=O)(=O)c1cccc(-c2n[nH]c(=S)n2C(C)COC)c1 (configuration not stated) | 0.1 | -4.6 | 0.7 | 99.0 | . | .
C/C(=N\NC(=O)C1COc2ccccc2O1)c1ccc(Cl)s1 (configuration not stated) | 24.2* | -1.9 | -1.7 | 97.0 | 6.3 | 8.2
CCN(CC)CCOC(=O)c1ccc(N/C=C(/C#N)c2nc(-c3ccc4c(c3)OCO4)cs2)cc1 | -0.9 | 23.5 | 13.1 | 161.0 | . | .
O=C(Cc1ccccc1F)Nc1cc(Cl)ccc1N1CCCC1 | -2.3 | 8.7 | 1.8 | 94.0 | . | .
COC(=O)c1ccc(C2/C(=C(\O)c3ccc(OC)c(C)c3)C(=O)C(=O)N2c2cc(C)on2)cc1 (configuration not stated) | 8.7* | -0.7 | 30.1 | 94.0 | 13.5* | 19.2*
O=C(Nc1ccccc1)c1ccccc1NC(=O)c1ccccc1[N+](=O)[O-] | 3.1 | -7.6 | 0.6 | 82.0 | . | .
CN1CCN(S(=O)(=O)c2cc([N+](=O)[O-])ccc2Cl)CC1 | 3.4 | -7.0 | -2.1 | 103.0 | . | .
CCn1c(C(=O)NC2CCC(C)CC2)cc2sccc21 (configuration not stated) | 11.0* | -9.8 | -5.9 | 99.0 | 4.5 | 8.3
CC(=O)NS(=O)(=O)c1ccc(NC(=O)c2cc(-c3cccs3)nc3ccccc23)cc1 | -0.4 | -2.5 | 14.5 | 103.0 | . | .
CCOc1ccc(CCNC(=O)C2CSC3(C)CCC(=O)N23)cc1OCC (configuration not stated) | 0.0 | 3.4 | -5.8 | 94.0 | . | .
O=C(C1=C(O)C(=O)N(CCCn2ccnc2)C1c1cccc(Br)c1)c1ccco1 (configuration not stated) | 14.4* | 0.1 | 15.7 | 101.0 | 14.5* | 14.8*
CC(=O)c1c(C)[nH]c(C(=O)Nc2ccc(C)c(S(=O)(=O)Nc3ccc(C)cc3C)c2)c1C | 10.6* | 0.1 | 13.2 | 92.0 | 13.2* | 15.6*
Cc1cc(F)ccc1S(=O)(=O)Nc1nc2ccccc2nc1Cl | 1.6 | -6.0 | 4.0 | 94.0 | . | .
COc1cccc(C(=O)N[C@H](C(=O)N2CCC[C@H]2C(=O)NCc2ccccc2)C(C)C)c1 | 2.5 | . | -0.4 | . | . | .
SMILES | PG9 binder | Granule exo inh | rCAG RNA binder | ABCB6 inh MLPCN | PG9 binder conf | PGV04 counter | others
O=C(Cn1cnc2ccccc2c1=O)N1CCCCC1 | . | . | 4.6 | . | . | .
COc1ccc(CC(=O)OCc2cc3ccccc3[nH]c2=O)cc1 | -0.1 | 1.4 | 0.2 | 100.0 | . | .
Cc1cc(Br)cn2c(Cc3cccc(F)c3)c(-c3ccc(C#N)cc3)nc12 | 9.2* | 0.9 | 11.2 | 133.0 | 14.9* | 21.5*
CC(C)c1[nH]nc2c1C(c1cccc(C(F)(F)F)c1)NC2=O (configuration not stated) | 1.4 | . | -0.2 | . | . | .
CCCCn1c(N)c(N(CC(C)C)C(=O)CCNC(=O)c2ccc(Br)cc2)c(=O)[nH]c1=O | -2.6 | -2.1 | -3.0 | 91.0 | . | .
O=C(O)c1ccccc1CSc1nnc2c(n1)[nH]c1ccccc12 | 11.0* | 3.3 | 0.3 | 97.0 | 20.6* | 24.1*
Cc1onc(-c2c(F)cccc2Cl)c1C(=O)Nc1nnc(C(F)(F)F)s1 | 24.4* | -1.3 | 16.1 | 103.0 | 29.5* | 41.8*
Cc1cc2ccccc2n1CCNC(=O)C1CCCCC1 | 10.7* | 22.1 | 7.3 | 100.0 | 8.5 | 8.2 | PG9 binder DR=i;PGV04 DR counter=i;PG126 DR counter=i
Cn1cc(C2NC(=O)c3ccccc3N2)c2ccccc21 (configuration not stated) | 20.3* | -1.5 | 9.7 | 123.0 | 9.9* | 21.6*
O=c1[nH]c2cc3c(cc2cc1C(c1nnnn1C1CCCC1)N1CCSCC1)OCCO3 (configuration not stated) | 21.4* | -1.9 | 0.5 | 104.0 | 41.6* | 28.8* | PG9 binder DR=i;PGV04 DR counter=7.99*;PG126 DR counter=7.79*
COc1ccc(NC(=O)c2cc3c([nH]c4ccccc43)c(C)n2)cc1 | -0.6 | -5.1 | 4.6 | 105.0 | . | .
Cc1ccc(-c2cc(C(=O)O)c3cc(Br)ccc3n2)o1 | 13.5* | 4.2 | 28.2 | 126.0 | 10.5* | 19.9*
CCOC(=O)Nc1ccc2c(COC(=O)CNS(=O)(=O)c3cccc(Br)c3)cc(=O)oc2c1 | 39.0* | 0.2 | 8.7 | 107.0 | 32.3* | 37.0*
COC(=O)c1cc(Br)c(=O)n(-c2ccc(OC)cc2)c1 | 9.9* | 0.4 | 1.1 | 95.0 | 16.8* | 21.9*
O=C(O)c1cccc(Nc2nc(-c3ccc([N+](=O)[O-])cc3)nc3ccccc23)c1 | -0.5 | 20.3 | 1.9 | 97.0 | . | .

Screens: PubChem, several laboratories
